Among the data in paper PMC7862700, “An all-to-all approach to the identification of sequence-specific readers for epigenetic DNA modifications on cytosine” are binding signal values, retold here.

Holding throughout (experiment): DAPPL (digital affinity profiling via proximity ligation, sequencing); 10 mM Tris-HCl pH 7.5, 50 mM NaCl, 1 mM DTT, 4% glycerol, room temperature, 30 min; GST-TFs on glutathione beads, 16-mer random dsDNA library, 0.1% formaldehyde crosslink after washing; high values mean tight binding
Conditions in all cases: protein: recombinant; tags: N-terminal GST; dsDNA, one strand shown

The target in one assay is T1, FLI1 (Homo sapiens, UniProt Q01543 1-452).
T1 sequence: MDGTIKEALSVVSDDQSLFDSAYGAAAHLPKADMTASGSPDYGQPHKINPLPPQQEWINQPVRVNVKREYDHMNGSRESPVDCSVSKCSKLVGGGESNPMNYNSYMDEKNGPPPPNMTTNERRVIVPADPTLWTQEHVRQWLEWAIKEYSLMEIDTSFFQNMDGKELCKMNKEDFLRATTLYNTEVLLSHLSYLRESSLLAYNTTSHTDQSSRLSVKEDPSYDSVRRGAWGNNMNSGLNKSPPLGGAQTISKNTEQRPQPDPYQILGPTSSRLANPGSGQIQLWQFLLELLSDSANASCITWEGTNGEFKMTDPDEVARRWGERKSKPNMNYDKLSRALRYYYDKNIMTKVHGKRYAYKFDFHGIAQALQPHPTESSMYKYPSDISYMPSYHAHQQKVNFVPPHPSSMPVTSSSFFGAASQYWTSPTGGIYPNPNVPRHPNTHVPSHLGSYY
A digest of the protocol:
(§1)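 Beads coated with glutathione captured GST-fused human transcription factors that had been expressed in yeast, and the factors were then given DNA barcodes and pooled with a tag-only sample. The pools were incubated with 200 nmole of a random double-stranded 16-mer DNA library in Tris/NaCl/DTT/glycerol buffer for 30 min at room temperature, washed, crosslinked with 0.1% formaldehyde and proximity-ligated with BsaI/T4 ligase at 37 °C for 1 h. PCR amplification and Illumina NextSeq500 sequencing came last. Binding signal is each hexamer's read frequency for a factor divided by its frequency for the tag-only sample.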

The next assay has as its target T2, ELK1 (Homo sapiens, UniProt P19419 1-428).
T2 sequence: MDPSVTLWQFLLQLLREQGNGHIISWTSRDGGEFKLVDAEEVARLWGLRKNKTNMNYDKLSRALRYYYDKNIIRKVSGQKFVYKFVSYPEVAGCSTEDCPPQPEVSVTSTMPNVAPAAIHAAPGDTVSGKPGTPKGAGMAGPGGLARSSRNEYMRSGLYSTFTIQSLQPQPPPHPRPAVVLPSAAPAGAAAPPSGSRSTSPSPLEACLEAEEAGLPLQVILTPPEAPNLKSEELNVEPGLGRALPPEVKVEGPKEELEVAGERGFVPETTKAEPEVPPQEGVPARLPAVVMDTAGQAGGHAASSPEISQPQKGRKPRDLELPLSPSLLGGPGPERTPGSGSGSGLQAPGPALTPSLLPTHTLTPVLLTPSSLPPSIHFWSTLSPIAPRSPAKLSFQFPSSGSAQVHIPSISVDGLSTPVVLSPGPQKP
The procedure, abridged:
as §1

The target of another assay is T3, GABPA (Homo sapiens, UniProt Q06546 1-454).
T3 sequence: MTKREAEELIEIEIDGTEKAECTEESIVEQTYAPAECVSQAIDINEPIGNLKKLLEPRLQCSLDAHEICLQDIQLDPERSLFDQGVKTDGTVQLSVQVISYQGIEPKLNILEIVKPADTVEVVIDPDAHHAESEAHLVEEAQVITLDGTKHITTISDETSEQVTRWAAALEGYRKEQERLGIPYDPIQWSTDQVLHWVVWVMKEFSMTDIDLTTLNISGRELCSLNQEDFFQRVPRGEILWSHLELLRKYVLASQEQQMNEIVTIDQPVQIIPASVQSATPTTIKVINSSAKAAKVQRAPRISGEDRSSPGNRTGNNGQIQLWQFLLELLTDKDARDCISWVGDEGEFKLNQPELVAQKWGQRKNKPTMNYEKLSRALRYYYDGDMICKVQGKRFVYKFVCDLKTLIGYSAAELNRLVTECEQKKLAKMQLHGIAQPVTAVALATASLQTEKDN
The procedure, abridged:
as §1

A further assay has as its target T4, ERG (Homo sapiens, UniProt P11308 1-479).
T4 sequence: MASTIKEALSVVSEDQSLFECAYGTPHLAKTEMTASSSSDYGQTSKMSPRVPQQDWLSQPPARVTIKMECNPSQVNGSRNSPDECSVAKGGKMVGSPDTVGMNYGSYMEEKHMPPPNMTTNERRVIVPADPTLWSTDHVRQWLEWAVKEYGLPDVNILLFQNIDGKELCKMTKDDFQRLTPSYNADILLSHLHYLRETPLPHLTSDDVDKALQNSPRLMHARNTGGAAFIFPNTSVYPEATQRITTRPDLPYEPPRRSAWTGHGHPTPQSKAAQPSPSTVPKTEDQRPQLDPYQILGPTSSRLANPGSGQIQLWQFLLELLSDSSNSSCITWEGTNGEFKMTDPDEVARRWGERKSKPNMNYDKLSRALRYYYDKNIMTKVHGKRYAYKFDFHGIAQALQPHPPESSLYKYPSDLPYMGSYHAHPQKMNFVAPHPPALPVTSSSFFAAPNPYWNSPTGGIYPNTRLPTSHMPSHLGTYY
A digest of the protocol:
as §1

Another assay has as its target ELF1 (Homo sapiens, UniProt P32519 1-619). The procedure, abridged:
as §1

The next assay concerns the target T5, EHF (Homo sapiens, UniProt Q9NZC4 1-300).
T5 sequence: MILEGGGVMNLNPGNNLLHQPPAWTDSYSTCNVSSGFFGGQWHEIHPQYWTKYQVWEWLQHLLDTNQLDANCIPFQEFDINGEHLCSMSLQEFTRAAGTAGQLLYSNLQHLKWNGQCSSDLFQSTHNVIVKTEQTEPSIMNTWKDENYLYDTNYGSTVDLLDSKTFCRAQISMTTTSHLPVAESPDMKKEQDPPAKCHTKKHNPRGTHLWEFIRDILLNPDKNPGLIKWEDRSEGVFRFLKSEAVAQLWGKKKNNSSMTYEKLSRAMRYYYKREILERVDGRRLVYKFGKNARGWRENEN
A digest of the protocol: as §1

The next assay has as its target SPI1 (Homo sapiens, UniProt P17947 1-270). A digest of the protocol: as §1
A further assay addresses SPIB (Homo sapiens, UniProt Q01892 1-262). A digest of the protocol: as §1
The target in a further assay is T6, ELK3 (Homo sapiens, UniProt P41970 1-407).
T6 sequence: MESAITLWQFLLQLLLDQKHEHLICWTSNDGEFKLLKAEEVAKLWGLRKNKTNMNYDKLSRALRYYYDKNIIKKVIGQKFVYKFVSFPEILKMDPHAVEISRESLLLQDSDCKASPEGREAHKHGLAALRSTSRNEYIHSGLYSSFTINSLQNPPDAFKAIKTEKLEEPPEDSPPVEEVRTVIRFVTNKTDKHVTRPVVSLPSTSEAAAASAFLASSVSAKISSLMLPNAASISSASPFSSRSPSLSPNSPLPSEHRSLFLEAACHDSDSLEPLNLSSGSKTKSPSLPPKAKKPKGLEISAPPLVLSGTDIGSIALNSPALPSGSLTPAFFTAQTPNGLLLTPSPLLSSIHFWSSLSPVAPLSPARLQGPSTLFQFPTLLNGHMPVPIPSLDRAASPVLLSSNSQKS
The procedure, abridged:
as §1

SPIB, sequence (Q01892 whole entry): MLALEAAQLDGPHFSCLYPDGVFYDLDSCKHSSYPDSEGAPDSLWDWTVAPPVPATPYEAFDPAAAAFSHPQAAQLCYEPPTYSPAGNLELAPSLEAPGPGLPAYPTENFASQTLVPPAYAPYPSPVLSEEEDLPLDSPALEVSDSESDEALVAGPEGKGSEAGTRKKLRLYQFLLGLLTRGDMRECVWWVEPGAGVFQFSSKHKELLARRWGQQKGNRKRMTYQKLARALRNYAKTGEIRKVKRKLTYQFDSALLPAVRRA
ELF1, sequence (P32519 whole entry): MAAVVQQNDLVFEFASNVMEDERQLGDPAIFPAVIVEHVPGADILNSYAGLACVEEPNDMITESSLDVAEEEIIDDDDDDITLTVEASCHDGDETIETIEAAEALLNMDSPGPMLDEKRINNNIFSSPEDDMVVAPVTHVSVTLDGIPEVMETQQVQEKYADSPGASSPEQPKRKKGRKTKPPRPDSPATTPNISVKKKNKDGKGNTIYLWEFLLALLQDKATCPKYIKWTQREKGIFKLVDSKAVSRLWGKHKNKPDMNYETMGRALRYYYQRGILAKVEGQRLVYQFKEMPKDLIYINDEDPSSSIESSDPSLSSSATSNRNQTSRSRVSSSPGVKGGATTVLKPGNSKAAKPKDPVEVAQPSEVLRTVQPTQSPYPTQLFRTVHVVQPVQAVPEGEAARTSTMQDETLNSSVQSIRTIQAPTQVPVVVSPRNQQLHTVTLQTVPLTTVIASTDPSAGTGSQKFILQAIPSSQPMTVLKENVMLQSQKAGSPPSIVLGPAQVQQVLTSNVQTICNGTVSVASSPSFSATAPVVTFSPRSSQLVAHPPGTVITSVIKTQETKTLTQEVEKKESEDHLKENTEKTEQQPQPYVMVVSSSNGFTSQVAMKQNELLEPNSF

As for TCCATT, the binding signal with FLI1 was 1.34 fold enrichment (6-mer frequency, TF over GST control); in the assay with ELK1 it was 1.16 fold enrichment (6-mer frequency, TF over GST control); in the assay with GABPA, 1.3 fold enrichment (6-mer frequency, TF over GST control); with ERG, 1.31 fold enrichment (6-mer frequency, TF over GST control); in the assay with ELF1, 1.26 fold enrichment (6-mer frequency, TF over GST control); in the assay with EHF, 1.27 fold enrichment (6-mer frequency, TF over GST control). Moreover, the binding signal with SPI1 was 1.33 fold enrichment (6-mer frequency, TF over GST control); in the assay with SPIB, 1.39 fold enrichment (6-mer frequency, TF over GST control); in the assay with ELK3, 1.26 fold enrichment (6-mer frequency, TF over GST control).
For CTGCGC, the binding signal with FLI1 is 1.18 fold enrichment (6-mer frequency, TF over GST control); with ELK1, 1.4 fold enrichment (6-mer frequency, TF over GST control); in the assay with GABPA, 1.34 fold enrichment (6-mer frequency, TF over GST control); with ERG, 1.37 fold enrichment (6-mer frequency, TF over GST control); with ELF1 it was 1.45 fold enrichment (6-mer frequency, TF over GST control); with EHF, 1.4 fold enrichment (6-mer frequency, TF over GST control). Also, the binding signal was 1.31 fold enrichment (6-mer frequency, TF over GST control) with SPI1; 1.34 fold enrichment (6-mer frequency, TF over GST control) in the assay with SPIB; 1.22 fold enrichment (6-mer frequency, TF over GST control) with ELK3.
In the case of ACATAT, the binding signal in the assay with FLI1 is 1.18 fold enrichment (6-mer frequency, TF over GST control); with ELK1, 1.25 fold enrichment (6-mer frequency, TF over GST control); in the assay with GABPA, 1.3 fold enrichment (6-mer frequency, TF over GST control); with ERG it was 1.25 fold enrichment (6-mer frequency, TF over GST control); in the assay with ELF1, 1.27 fold enrichment (6-mer frequency, TF over GST control); with EHF, 1.22 fold enrichment (6-mer frequency, TF over GST control). The binding signal was 1.2 fold enrichment (6-mer frequency, TF over GST control) in the assay with SPI1; 1.2 fold enrichment (6-mer frequency, TF over GST control) in the assay with SPIB; 1.28 fold enrichment (6-mer frequency, TF over GST control) in the assay with ELK3.
As to CTACGA, the binding signal is 1.16 fold enrichment (6-mer frequency, TF over GST control) with FLI1; 1.24 fold enrichment (6-mer frequency, TF over GST control) with ELK1; 1.29 fold enrichment (6-mer frequency, TF over GST control) with GABPA; 1.2 fold enrichment (6-mer frequency, TF over GST control) with ERG; 1.27 fold enrichment (6-mer frequency, TF over GST control) with ELF1; 1.25 fold enrichment (6-mer frequency, TF over GST control) in the assay with EHF. Moreover, the binding signal with SPI1 is 1.14 fold enrichment (6-mer frequency, TF over GST control); with SPIB it was 1.23 fold enrichment (6-mer frequency, TF over GST control); with ELK3, 1.33 fold enrichment (6-mer frequency, TF over GST control).
Turning to ACTAGC, the binding signal in the assay with FLI1 is 1.23 fold enrichment (6-mer frequency, TF over GST control); with ELK1 it was 1.18 fold enrichment (6-mer frequency, TF over GST control); in the assay with GABPA it was 1.26 fold enrichment (6-mer frequency, TF over GST control); with ERG, 1.21 fold enrichment (6-mer frequency, TF over GST control); with ELF1, 1.15 fold enrichment (6-mer frequency, TF over GST control); with EHF it was 1.11 fold enrichment (6-mer frequency, TF over GST control). Moreover, the binding signal with SPI1 is 1.28 fold enrichment (6-mer frequency, TF over GST control); with SPIB, 1.22 fold enrichment (6-mer frequency, TF over GST control); with ELK3 it was 1.1 fold enrichment (6-mer frequency, TF over GST control).
Consider CTTGTA, for which the binding signal with FLI1 was 1.5 fold enrichment (6-mer frequency, TF over GST control); with ELK1 it was 1.36 fold enrichment (6-mer frequency, TF over GST control); in the assay with GABPA, 1.37 fold enrichment (6-mer frequency, TF over GST control); in the assay with ERG it was 1.33 fold enrichment (6-mer frequency, TF over GST control); with ELF1 it was 1.41 fold enrichment (6-mer frequency, TF over GST control); with EHF, 1.42 fold enrichment (6-mer frequency, TF over GST control). The binding signal was 1.39 fold enrichment (6-mer frequency, TF over GST control) in the assay with SPI1; 1.44 fold enrichment (6-mer frequency, TF over GST control) in the assay with SPIB; 1.25 fold enrichment (6-mer frequency, TF over GST control) in the assay with ELK3.
For the sequence CTTATA, the binding signal is 1.3 fold enrichment (6-mer frequency, TF over GST control) with FLI1; 1.33 fold enrichment (6-mer frequency, TF over GST control) with ELK1; 1.41 fold enrichment (6-mer frequency, TF over GST control) with GABPA; 1.28 fold enrichment (6-mer frequency, TF over GST control) with ERG; 1.33 fold enrichment (6-mer frequency, TF over GST control) in the assay with ELF1; 1.4 fold enrichment (6-mer frequency, TF over GST control) with EHF. Moreover, the binding signal with SPI1 is 1.43 fold enrichment (6-mer frequency, TF over GST control); with SPIB, 1.39 fold enrichment (6-mer frequency, TF over GST control); in the assay with ELK3 it was 1.29 fold enrichment (6-mer frequency, TF over GST control).
